# Screening data deposited in PubChem by several laboratories.
# CatS block – human cathepsin S inhibition. hit rate 0.06% among 62,000. P25774. inhibition, %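 (tested at 5 µM per compound within 10-compound mixtures)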. recombinant cathepsin S, AMC dipeptide fluorescence, pooled mixtures; in the data active = inhibition above about 32%, passing the limit was not always enough;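 also: 0% = enzyme without compound and 100% = blank without enzyme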
# Target sequence (P25774 115-331 limits assumed): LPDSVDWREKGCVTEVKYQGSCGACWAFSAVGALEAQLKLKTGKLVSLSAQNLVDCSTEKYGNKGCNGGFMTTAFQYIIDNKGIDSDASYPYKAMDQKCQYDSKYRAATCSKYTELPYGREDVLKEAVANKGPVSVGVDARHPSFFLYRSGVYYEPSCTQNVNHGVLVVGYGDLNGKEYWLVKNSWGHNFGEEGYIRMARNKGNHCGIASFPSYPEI
# Cdc25B inh – human M-phase inducer phosphatase 2 inhibition. inhibition, %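 (compounds tested at 10 µM final in the well)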. P30305. recombinant Cdc25B, OMFP fluorescence Ex485/Em525. hit rate 0.1% among 65,000; in the data active = inhibition above about 50%
# MKP-1 inh – inhibitors of human MKP-1 phosphatase; hit rate 0.15% among 65,000; P28562; recombinant MKP-1, OMFP hydrolysis fluorescence; inhibition, %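 (compounds tested at a single concentration somewhere between 10 and 100 µM)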;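 active = inhibition above about 50%, limit read from the data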;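 also: 0% = DMSO max control wells and 100% = wells with enzyme stopped by NaOH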
# CatB mixtures – human cathepsin B inhibition by mixtures. hit rate 0.06% among 62,000. Purified cathepsin B, AMC dipeptide fluorescence, compound mixtures. AID 488. inhibition, %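 (ten-compound pools at 5 µM per compound and 50 µM total)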; in the data active = inhibition above about 22%, passing the limit was not always enough;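 also: 0% = enzyme without compound and 100% = no enzyme blank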
# CatL block – inhibitors of human cathepsin L; inhibition, %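 (tested at 10 µM)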; P07711; purified cathepsin L, fluorogenic substrate, fluorescence; hit rate 0.17% among 58,000; in the data active = inhibition above about 45%;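 also: 0% = enzyme with no compound and 100% = no enzyme blank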
# Target sequence (P07711 114-288 limits assumed): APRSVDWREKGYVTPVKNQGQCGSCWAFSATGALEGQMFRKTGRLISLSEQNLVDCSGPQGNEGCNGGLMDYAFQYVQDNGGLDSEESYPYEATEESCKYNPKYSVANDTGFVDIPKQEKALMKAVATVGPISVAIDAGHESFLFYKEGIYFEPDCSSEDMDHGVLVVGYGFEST
# Target sequence (P07711 292-333 limits assumed): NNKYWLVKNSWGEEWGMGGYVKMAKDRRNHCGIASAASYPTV
# CatB inh – blocks human cathepsin B protease activity | P07858 | purified cathepsin B, fluorogenic substrate, fluorescence | inhibition, %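 (tested at 10 µM)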 | hit rate 0.1% among 63,000 | AID 453; in the data active = inhibition above about 21%;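 also: 0% = enzyme with no compound and 100% = no enzyme blank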
# * = called active by the depositor; · = not tested or not shown. The list is not random: actives were taken first. Their share in the collection is about 0.5%.
SMILES,CatS block,Cdc25B inh,MKP-1 inh,CatB mixtures,CatL block,CatB inh
Cc1nn(Cc2ccccc2)c(C)c1NC(=O)CSc1nc2sc3c(c2c(=O)n1C)CCC3,0.0,-5.7,50.1*,1.8,12.2,1.4
CCOc1ccc(NC(=O)N(C2CCCCC2)C2CCN(C(C)=O)CC2)cc1,-9.4,63.8*,1.7,0.6,6.4,1.3
COc1ccc2nc(CC(C)(C)CC(=O)O)c[n+]([O-])c2c1,-14.8,-0.5,14.6,5.8,-12.4,23.2*
CCN(CC)C(=O)CSc1nnc([C@@H](N)Cc2ccccc2)o1,1.4,1.0,8.9,-1.2,82.6*,-1.6
O=C(C1CCCN(Cc2ccc3c(c2)OCO3)C1)N1CCCC1 (stereo not drawn),14.0,-15.9,-2.9,-6.2,15.3,4.7
Cc1nnc2ccc(N3CCN(c4cccc(C(F)(F)F)c4)CC3)nn12,-0.2,-3.9,2.5,7.9,14.6,-1.9
Cc1cc(NS(=O)(=O)c2ccc(NC(=O)CCCOc3ccc(Cl)cc3)cc2)no1,·,4.3,32.8,·,·,·
Nc1nonc1-c1nc2ccccc2[nH]1,2.1,5.7,-6.2,52.0*,40.8,18.1
CCCC(C(=O)NC1CCCC1)N(C(=O)Cn1nnc(-c2ccc(C)o2)n1)c1ccccc1OC (stereo not drawn),1.8,-16.4,24.6,-0.3,2.4,1.7
COc1cc(NC(=O)c2cccc3c2C(=O)N(Cc2cccnc2)C3)cc(OC)c1OC,1.4,-12.0,19.6,-7.5,6.7,-1.0
Cc1cc(NC(=O)CCCOc2ccc(Cl)cc2Cl)no1,·,64.2*,7.9,·,·,·
CC1CCN(S(=O)(=O)c2ccc3c(c2)c(=O)c(C(=O)NC2CCCC2)cn3C)CC1,3.7,-0.9,50.4*,0.6,-5.9,-2.8
COc1nnc(-c2ccc(C)c(S(=O)(=O)NCCO)c2)c2ccccc12,-9.7,0.4,5.2,-15.8,-1.9,3.0
CC(C)CC(C(=O)Nc1oc(-c2ccco2)c(-c2ccco2)c1C#N)N1C(=O)c2ccccc2C1=O (stereo not drawn),3.3,30.2,35.8,2.0,19.0,5.2
Cn1c(=O)c2c(-c3ccccc3)n(-n3cnnc3)cc2n(C)c1=O,-6.1,-12.4,17.6,50.3*,25.4,59.2*
COc1ccccc1NC(=O)CN(c1ccc(C)cc1)S(=O)(=O)c1c(C)n[nH]c1C,1.4,19.1,31.5,4.9,-3.0,-0.3
O=C(C1CCN(c2nnc(N3CCCC3=O)s2)CC1)N1CCN(Cc2ccc3c(c2)OCO3)CC1,11.1,17.9,35.2,3.7,47.0*,-5.5
COc1ccc(C(c2nnnn2Cc2cccs2)N2CCN(c3ccccc3F)CC2)cc1 (stereo not drawn),6.3,-11.5,33.1,1.9,1.7,-0.8
COC(=O)C1=C(C)N=C2SCCC(=O)N2C1c1cccs1 (stereo not drawn),0.1,53.5*,6.4,1.4,·,-0.8
COc1ccc2nc(COC(=O)c3ccco3)c(C(C)=O)[n+]([O-])c2c1,-5.8,2.0,-8.4,2.8,-3.5,-0.7
CCOC(=O)N1CCC(NC(=O)C2CCCCN2S(=O)(=O)c2ccc(F)cc2)CC1 (stereo not drawn),-1.6,-2.6,11.8,-6.3,104.2*,-2.5
Cn1c(=O)c(=O)n(C)c2cc(S(=O)(=O)N3CCCCCC3)ccc21,-5.0,23.9,3.4,46.4*,-5.1,-7.8
Cc1ccc(S(=O)(=O)N2CCCC2C(=O)NC2CCCCC2)cc1 (stereo not drawn),12.2,-20.0,26.8,2.2,18.1,1.5
COc1ccc(CNC(=O)C2CCN(S(=O)(=O)c3cc(OC)ccc3OC)CC2)cc1,-5.5,-3.6,6.7,1.4,-8.0,-5.1
COc1ccc(N(CC(=O)Nc2cccc(C)c2C)S(=O)(=O)c2c(C)n[nH]c2C)cc1,3.3,-2.0,1.1,0.9,12.3,61.5*
SMILES,CatS block,Cdc25B inh,MKP-1 inh,CatB mixtures,CatL block,CatB inh
Cc1ccn2cc(CNC(=O)c3ccc(Br)o3)nc2c1,6.9,-7.0,-3.9,5.5,20.1,0.7
CCOC(=O)CNS(=O)(=O)c1cc(-c2n[nH]c(=O)c3ccccc23)ccc1C,·,1.8,-15.5,·,6.8,23.0*
CC(Sc1ccc2nnc(-c3ccc(F)cc3)n2n1)C(=O)O (stereo not drawn),16.8,-2.1,1.7,4.2,54.0*,8.8
O=C(Nc1ccccc1)c1cccnc1N1CCOCC1,0.9,53.2*,0.5,-2.4,3.9,2.2
O=C(Nc1ccc(Nc2ccccc2)cc1)C1CC1,-5.5,-2.6,-5.6,-7.7,7.3,21.6*
Cc1ccc(C)c(S(=O)(=O)N2CCN(CC(=O)NC(=O)NCc3ccccc3)CC2)c1,5.1,-10.2,29.1,-0.6,14.2,1.8
O=C(C1CCN(c2nnc(-n3cccc3)s2)CC1)N1CCN(Cc2ccc3c(c2)OCO3)CC1,5.5,5.1,1.2,-6.5,53.0*,2.0
O=C(COC(=O)Cc1ccsc1)NC1CCCCCC1,9.3,2.7,7.8,-3.1,·,1.6
COc1ccc2c(C)nc(Nc3nc(C)cc(C)n3)nc2c1,1.0,1.9,-5.8,-2.4,61.3*,3.6
CC1CCN(Cc2ccc(NC(=O)C3CCN(c4nnc(-n5cccc5)s4)CC3)cc2)CC1,·,-3.3,-4.3,5.9,66.5*,12.9
O=C(OCCCN1CCCCC1)c1ccc(O)cc1,10.1,57.3*,-31.8,0.1,10.5,6.9
Cc1cccc(N2CCN(C(=O)C3CCCN(S(=O)(=O)c4cccc5cccnc45)C3)CC2)c1C (stereo not drawn),4.7,-23.9,9.2,4.0,8.2,7.2
CCn1cc(C(=O)OCC(=O)Nc2ccc(S(=O)(=O)N3CCCC3)cc2)c(=O)c2ccc(C)nc21,10.3,-5.0,17.3,4.2,0.5,-1.6
CCc1ccccc1NC(=O)CSc1nnc([C@@H](N)Cc2ccccc2)o1,32.9,0.3,8.5,7.2,·,3.7
CN(C)CCCN1C(=O)C(=O)/C(=C(/O)c2ccc(S(=O)(=O)N(C)C)cc2)C1c1ccncc1 (stereo not drawn),2.0,-4.6,5.6,-0.4,4.7,1.9
Cn1c2ccccc2c2cnn(CC(=O)N3CCN(c4ncccn4)CC3)c(=O)c21,11.0,-22.2,7.7,-0.4,14.6,5.1
Cc1nnc2ccc(N3CCN(c4ccccn4)CC3)nn12,9.8,-12.2,-3.7,5.8,·,50.6*
O=C(CN1CCCN(S(=O)(=O)c2ccc(Br)cc2)CC1)Nc1ccc2c(c1)OCO2,2.9,-3.2,12.0,8.2,51.4*,-2.1
COc1cc(Cl)c(C)cc1NC(=O)CSc1nnc(-c2ccccn2)n1Cc1ccco1,-4.8,-10.5,-10.3,2.0,-15.9,-1.0
O=C(Nc1ccccc1)C1CC2CCCC(C1)C2=O (stereo not drawn),2.8,-2.2,-13.1,0.5,10.0,4.7
O=C(NCCC1=CCCCC1)C1CCN(c2nnc(-n3cccc3)s2)CC1,2.4,2.7,10.8,2.6,·,3.9
Cc1noc(C)c1CSc1cc(C)c2ccccc2n1,-9.2,-13.4,-5.2,1.5,·,0.6
COc1ccc(N(CC(=O)NCC2CCCO2)S(=O)(=O)c2c(C)noc2C)cc1 (stereo not drawn),1.7,3.7,-9.4,-0.4,3.1,31.7*
